The record followed here is PubChem BioAssay (Tox21).

Assay [1] is described as follows: qHTS assay to test for compound auto fluorescence at 535 nm (green) in HEK293 cells (AID 720680). On the technique in general: Quantitative high-throughput screening tests each substance at several concentrations.
Assay [2] is described as follows: qHTS assay to test for compound auto fluorescence at 590 nm (red) in HEK293 cell free culture (AID 720683). The gist of the method:
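Tox21 10K library compounds were pinned into cell-free DMEM with 10% FBS and fluorescence was read at excitation 540 nm. Activity is expressed as Rose Bengal sodium equivalency.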

Assay [3] in a line: qHTS assay to test for compound auto fluorescence at 590 nm (red) in HepG2 cell free culture (AID 720684). The procedure, abridged: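 Ex 540 / Em 590 nm read of compound in cell-free MEM (10% FBS). Rose Bengal sodium reference.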
The nature of assay [4]: qHTS assay to test for compound auto fluorescence at 460 nm (blue) in HepG2 cell free culture (AID 720685). The gist of the method: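 Cell-free plates of MEM plus 10% FBS received 23 nL compound or DMSO vehicle; blue-channel (405/460 nm) intensity scored against triamterene as reference fluorophore.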
Assay [5] is described as follows: qHTS assay to test for compound auto fluorescence at 535 nm (green) in HepG2 cell free culture (AID 720686).
Assay [6] in a line: qHTS assay to test for compound auto fluorescence at 460 nm (blue) in HepG2 cells (AID 720687). The gist of the method:
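Cells (2,000/well in MEM with 10% FBS) attached overnight at 37 C, then were exposed to compound or DMSO for 1 hr at 37 C, 5% CO2. Fluorescence read at Ex/Em 405/460 nm, expressed as triamterene-equivalent signal.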

Assay [7] deals with Glucocorticoid receptor (Homo sapiens) (UniProt P04150). Kind of assay: qHTS assay to identify small molecule agonists of the glucocorticoid receptor (GR) signaling pathway (AID 720691; active = well fitted activation curve with a large enough effect in the signal ratio in the repeat runs, not every such curve was filed as active; the % refers to the signal ratio). The procedure, abridged: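 Steps: seed GR-bla HeLa cells, incubate 4 h at 37 C/5% CO2; pin-transfer DMSO-dissolved compounds; incubate 18 h at 37 C; add LiveBLAzer B/G FRET substrate; after 2 h at room temperature, measure fluorescence.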
Glucocorticoid receptor (Homo sapiens), sequence (P04150 whole entry, looked up): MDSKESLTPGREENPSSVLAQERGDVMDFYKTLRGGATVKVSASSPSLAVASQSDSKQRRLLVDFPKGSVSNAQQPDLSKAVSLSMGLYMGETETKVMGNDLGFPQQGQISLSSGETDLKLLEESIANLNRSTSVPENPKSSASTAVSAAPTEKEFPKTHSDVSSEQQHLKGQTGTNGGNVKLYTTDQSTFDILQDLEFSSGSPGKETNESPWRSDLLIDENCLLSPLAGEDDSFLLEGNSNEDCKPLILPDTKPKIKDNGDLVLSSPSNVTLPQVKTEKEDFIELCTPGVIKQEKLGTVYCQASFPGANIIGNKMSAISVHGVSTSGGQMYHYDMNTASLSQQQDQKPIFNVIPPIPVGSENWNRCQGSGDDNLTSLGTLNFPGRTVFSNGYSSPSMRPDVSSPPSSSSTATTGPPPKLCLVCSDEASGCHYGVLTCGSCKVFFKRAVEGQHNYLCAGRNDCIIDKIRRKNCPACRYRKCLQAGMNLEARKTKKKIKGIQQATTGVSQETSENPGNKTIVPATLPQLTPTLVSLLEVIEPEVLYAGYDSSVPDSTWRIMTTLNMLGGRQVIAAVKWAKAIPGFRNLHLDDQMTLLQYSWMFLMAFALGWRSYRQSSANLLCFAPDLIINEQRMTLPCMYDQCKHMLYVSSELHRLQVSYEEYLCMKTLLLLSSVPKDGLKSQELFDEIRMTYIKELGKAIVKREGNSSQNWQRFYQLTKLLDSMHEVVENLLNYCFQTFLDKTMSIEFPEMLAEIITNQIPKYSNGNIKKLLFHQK

For assay [8] the target is unchanged. Put plainly: qHTS assay to identify small molecule antagonists of the glucocorticoid receptor (GR) signaling pathway (AID 720692; active = well fitted inhibition curve with a large enough effect in the signal ratio in the repeat runs, not every such curve was filed as active; the % refers to the signal ratio; also: potency is read from the fitted curve at half-maximal effect). The gist of the method:
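Antagonism was scored as loss of dexamethasone-driven (5 nM final) reporter signal in HeLa cells bearing a glucocorticoid response element–beta-lactamase construct, after 18 h compound exposure at 37 C and 2 h FRET substrate loading.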

The nature of assay [9]: qHTS assay to identify small molecule antagonists of the glucocorticoid receptor (GR) signaling pathway - cell viability counter screen (AID 720693). Also: nearly all actives have a fitted effect of over 55% in size.
Assay [10] is described as follows: qHTS assay for identifying genotoxic compounds that show differential cytotoxicity against isogenic chicken DT40 cell lines with known DNA damage response pathways - wild type cell line (AID 743012). Also: nearly all actives have a fitted effect of over 60% in size. Also: potency is read from the fitted curve at half-maximal effect. The procedure, abridged: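 Cytotoxicity in repair-proficient parental chicken DT40 cells serves as the comparator for Rad54/Ku70- and Rev3-deficient lines. Cells were exposed to compounds for 40 h at 37 C/5% CO2, and ATP-based luminescence (CellTiter-Glo) measured viability.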

The nature of assay [11]: qHTS assay for identifying genotoxic compounds that show differential cytotoxicity against isogenic chicken DT40 cell lines with known DNA damage response pathways - Rad54/Ku70 mutant cell line (AID 743015). Also: nearly all actives have a fitted effect of over 60% in size. Also: potency is read from the fitted curve at half-maximal effect.
The nature of assay [12]: qHTS assay to identify small molecule antagonists of the androgen receptor (AR) signaling pathway - cell viability counter screen (AID 743033; also: nearly all actives have a fitted effect of over 45% in size).
The nature of assay [13]: qHTS assay to test for compound auto fluorescence at 460 nm (blue) in HEK293 cell free culture (AID 720681). The gist of the method:
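Test compounds were pinned into cell-free culture medium (DMEM with 10% FBS) and fluorescence was read directly at Ex/Em 405/460 nm. Signals were expressed as fluorescence equivalents of triamterene, with DMSO vehicle as control.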

Assay [14] in a line: qHTS assay to test for compound auto fluorescence at 535 nm (green) in HEK293 cell free culture (AID 720682). The gist of the method:
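Steps: dispense DMEM/10% FBS into empty wells; pin in compound or DMSO; measure fluorescence at 485/535 nm. Values are fluorescein equivalents.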

Assay [15] is described as follows: qHTS assay for identifying genotoxic compounds that show differential cytotoxicity against isogenic chicken DT40 cell lines with known DNA damage response pathways - Rev3 mutant cell line (AID 743014). Also: nearly all actives have a fitted effect of over 55% in size. Also: potency is read from the fitted curve at half-maximal effect.
Assay [16] in a line: qHTS assay to identify small molecule antagonists of the androgen receptor (AR) signaling pathway using the MDA cell line - cell viability counter screen (AID 743041; also: nearly all actives have a fitted effect of over 45% in size). The procedure, abridged: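 In this qHTS counter assay, fluorescence intensity after CellTiter-Fluor addition indicated viability of MDA-kb2 AR-luc cells given compounds and R1881 for 16 h at 37C.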
In assay [17] the target is Androgen receptor (Homo sapiens) (UniProt P10275). Put plainly: qHTS assay to identify small molecule antagonists of the androgen receptor (AR) signaling pathway (AID 743035; active = well fitted inhibition curve with a large enough effect in the signal ratio in the repeat runs, not every such curve was filed as active; the % refers to the signal ratio). The gist of the method:
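Steps: seed AR-UAS-bla GripTite HEK293 cells, incubate 4 h at 37C; pin in test compound, then add agonist R1881; incubate 16 h at 37C; add LiveBLAzer B/G FRET substrate, 2 h at room temperature; read fluorescence.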

For assay [18] the target is unchanged. Put plainly: qHTS assay to identify small molecule agonists of the androgen receptor (AR) signaling pathway using the MDA cell line (AID 743040; also: nearly all actives have a fitted effect of over 20% in size). The gist of the method: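 Cell-based luciferase reporter: MDA-kb2, MMTV promoter (AR + GR response elements). 16 h compound exposure at 37C; ONE-Glo, 30 min RT, luminescence.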
For assay [19] the target is unchanged. Kind of assay: qHTS assay to identify small molecule antagonists of the androgen receptor (AR) signaling pathway using the MDA cell line (AID 743042; also: nearly all actives have a fitted effect of over 55% in size). The procedure, abridged:
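MDA-kb2 cells (human breast carcinoma, stably carrying an MMTV-luciferase reporter responsive to AR and GR) were plated at 3,000 cells/well and preincubated 5 hr at 37C, then given compound plus R1881 agonist for 16 h. ONE-Glo luminescence was read.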

Assay [20] has the same target. Put plainly: qHTS assay to identify small molecule agonists of the androgen receptor (AR) signaling pathway (AID 743036; active = well fitted activation curve with a large enough effect in the signal ratio in the repeat runs, with a control signal flat, not every such curve was filed as active; the % refers to the signal ratio). The gist of the method: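 Reporter line: GeneBLAzer AR-UAS-bla-GripTite (HEK293). Steps: plate cells, 4 h rest, add compounds, 16 h at 37C, add LiveBLAzer B/G substrate, 2 h at RT, read fluorescence.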

Several values for one entry are separate records, joined by “and”; a condition that tells them apart may be missing. Equal entries are not always repeated. A number with no mark means an inactive call. Inconclusive results are not listed. Activity calls are given as the source filed them. Unless noted, calls follow the shape of the dose curve; as a rule, active = well fitted curve in the direction sought with a large enough effect in the repeat runs; inconclusive = weak or mixed curves; inactive = no such curve, though single readings can be large; an effect the other way counts as inactive or inconclusive.
% is scaled to controls: 0 for no effect and ±100 for the full control effect.

Androgen receptor (Homo sapiens), sequence (P10275 whole entry, looked up): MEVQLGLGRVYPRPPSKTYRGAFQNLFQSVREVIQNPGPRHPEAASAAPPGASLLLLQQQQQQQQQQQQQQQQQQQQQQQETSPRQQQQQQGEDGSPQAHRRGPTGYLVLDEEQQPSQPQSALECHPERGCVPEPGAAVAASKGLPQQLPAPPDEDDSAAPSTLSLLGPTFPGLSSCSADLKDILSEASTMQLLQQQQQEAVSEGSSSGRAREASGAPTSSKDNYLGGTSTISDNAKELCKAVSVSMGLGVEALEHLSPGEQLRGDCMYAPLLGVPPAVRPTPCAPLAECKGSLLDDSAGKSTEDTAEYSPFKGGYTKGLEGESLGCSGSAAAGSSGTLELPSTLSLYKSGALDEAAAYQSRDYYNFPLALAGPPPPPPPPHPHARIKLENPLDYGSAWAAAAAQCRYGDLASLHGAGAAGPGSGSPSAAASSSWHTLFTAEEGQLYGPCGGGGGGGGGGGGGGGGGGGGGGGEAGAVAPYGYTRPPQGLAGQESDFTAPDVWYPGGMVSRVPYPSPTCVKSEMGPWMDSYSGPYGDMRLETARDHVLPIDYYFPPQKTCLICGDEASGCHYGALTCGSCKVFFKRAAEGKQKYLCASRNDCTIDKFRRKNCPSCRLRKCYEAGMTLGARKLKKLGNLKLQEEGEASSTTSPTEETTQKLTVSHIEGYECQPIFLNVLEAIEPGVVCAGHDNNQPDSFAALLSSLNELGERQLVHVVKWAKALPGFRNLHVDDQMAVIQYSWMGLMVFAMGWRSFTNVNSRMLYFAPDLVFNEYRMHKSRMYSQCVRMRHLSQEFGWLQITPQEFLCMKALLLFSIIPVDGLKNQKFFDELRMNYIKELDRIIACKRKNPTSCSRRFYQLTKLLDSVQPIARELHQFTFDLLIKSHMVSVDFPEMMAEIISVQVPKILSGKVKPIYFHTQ

On to `C1CCC(SSC2CCCCC2)CC1`, for which the Potency entry in assay [1], in [2], in assay [3], in [4], in assay [5] and in [6] was “inactive” throughout. Further, the Potency result in assay [7], in assay [8], in [9], in assay [10], in assay [11] and in assay [12] was “inactive” throughout.
Turning to `COc1cc(/C=C/c2ccccc2)oc(=O)c1`, the Potency result in assay [13], in assay [14], in assay [2], in [3], in assay [4] and in [5] was “inactive” in each case. Further, the Potency result in assay [6], in assay [7], in [8], in assay [9], in assay [10] and in assay [15] was “inactive” in each case. Moreover, the Potency entry in assay [12] and in [16] was “inactive” each time.
Regarding `c1ccc(SSc2ccccc2)cc1`, the Potency entry in assay [1], in assay [14], in assay [2], in [3], in assay [4] and in [5] was “inactive” in each case. For the same compound, the Potency entry in [6], in assay [7], in assay [9], in assay [12] and in [16] was “inactive” in each case. For the same compound, in [15], the Potency was 27.5 µM (active).
For the compound `CCc1cccc(CC)c1NC(=O)CN(CC(=O)O)CC(=O)O`, the fluorescence, % of fluorescein in assay [1] is 0.0114% [at 18.6 µM]. For the same compound, the activity change in assay [14] was 0.0655% [at 18.6 µM, hits give high values]. Further, the figures for the fluorescence, % of fluorescent control in [2], in assay [4] and in [6] were 0.184% [at 18.6 µM], -0.0593% [at 18.6 µM] and 0.148% [at 18.6 µM], respectively. In addition, the fluorescence, % of Rose Bengal in assay [3] was -0.249% [at 18.6 µM]. Besides, in assay [5], the fluorescence, % of fluorescein control is 0.0075% [at 18.6 µM]. In addition, the Potency result in assay [7], in assay [8], in [9], in assay [10], in assay [15] and in assay [11] was “inactive” each time. Also, the Potency result in assay [12] and in assay [16] was “inactive” each time.
Take `Nc1nc(N)nc(-c2cc(Cl)ccc2Cl)n1`: the Potency entry in assay [1], in [14], in [2], in [3], in assay [4] and in [5] was “inactive” throughout. Further, the Potency result in assay [6], in assay [7], in assay [8], in assay [9], in assay [10] and in [15] was “inactive” each time. Further, the Potency result in [12] and in assay [16] was “inactive” throughout.
As for `Nc1nc2c(ncn2COCCO)c(=O)[nH]1`, the fluorescence, % of fluorescein in assay [1] is 0.029% [at 18.6 µM]. Further, the activity change in [14] was -0.0229% [at 18.6 µM, hits give high values]. Further, the fluorescence, % of fluorescent control in assay [2] is 0.0201% [at 18.6 µM]; in assay [4] it was 0.0242% [at 18.6 µM]; in assay [6] it was 0.176% [at 18.6 µM]. In addition, in assay [3], the fluorescence, % of Rose Bengal was -0.264% [at 18.6 µM]. In addition, the fluorescence, % of fluorescein control in assay [5] was -0.0997% [at 18.6 µM]. The Potency result in [7], in assay [8], in assay [9], in [12] and in assay [16] was “inactive” each time. For the same compound, the values for the Potency in assay [15] and in [11] were 2.27 µM (active) and 4.52 µM (active), respectively.
`C=CC(=O)OCCOC(=O)C=C`: the Potency result in [1], in [14], in [2], in [3], in assay [4] and in assay [5] was “inactive” each time. In addition, the Potency entry in assay [7], in [12], in assay [17], in [16] and in assay [19] was “inactive” throughout. Also, the Potency in assay [10] is 7.7 µM (active); in [15], 7.7 µM (active); in [11], 10.9 µM (active). In addition, the compound was classed as inactive in [18].
As to `CC1(C)[C@@H](O)CC[C@]2(C)[C@H]3C(=O)C=C4[C@@H]5C[C@@](C)(C(=O)O)CC[C@]5(C)CC[C@@]4(C)[C@]3(C)CC[C@@H]12`, the Potency entry in assay [1], in assay [14], in assay [2], in assay [3], in assay [4] and in [5] was “inactive” in each case. Moreover, the Potency result in assay [6], in assay [9], in [10], in assay [12], in [17] and in assay [20] was “inactive” in each case. Besides, the Potency entry in assay [16] and in assay [19] was “inactive” each time. Also, the Potency in [8] is 23.9 µM (active) and 21.3 µM (active) and 43.2 µM (active). The call in [18] was inactive.
